Laboratory results reported in the supplement of paper PMC7156485.
± gives the standard deviation of the averaged measurements.

Test system: HCC1569
Experiment: cell number relative to DMSO (% of DMSO); higher = more cells (less growth inhibition / toxicity)
Details: concentration: 10 µM; 24 h
In short: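 HCC1569 and TDF cells (800 per well, 384-well plates, RPMI with 10% FBS) were treated with compounds at 10 µM for 24 h at 37 °C, in triplicate. Cells were fixed in 3.7% formaldehyde and stained with a rabbit anti-H1.0 antibody, an AlexaFluor 647 secondary and DAPI; six fields per well were imaged at ×10. H1.0 nuclear intensity or cell number is expressed as percent of the plate DMSO control, taking the median of replicates. HCC1569 values were smoothed for positional effects.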
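Further: TDF denotes transformed human dermal fibroblasts of mesenchymal origin.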

First: CNCCc1ccc(O)c(O)c1.Cl [N-Methyldopamine hydrochloride]
Second: COc1ccc(O)c(C(C)(C)C)c1
The cell number of the first is lower: 105 for the first, 106 for the second.

Going from NC1(C(=O)O)CCC(C(=O)O)C1 (mixture of isomers) to NC(Cn1oc(=O)[nH]c1=O)C(=O)O (configuration not stated) [Quisqualic acid], the cell number falls from 104 to 100.

Going from CC1OCC(C[N+](C)(C)C)O1.[I-] (single isomer, unassigned; (+)) [(+)-cis-Dioxolane iodide] to CNC(=O)OCC[N+](C)(C)C.[Cl-] [Methylcarbamylcholine chloride], the cell number falls from 102 to 101.

Going from CN(C)C(=O)C(CCN1CCC(O)(c2ccc(Cl)cc2)CC1)(c1ccccc1)c1ccccc1.Cl [Loperamide.HCl] to Cc1ccc2c(c1)C1(CCN(CCc3nc(-c4ccccc4)oc3C)CC1)OC(=O)N2, the cell number falls from 102 to 85.9.

Compared with COc1ccc(Cc2nccc3cc(OC)c(OC)cc23)cc1OC.Cl [Papaverine hydrochloride], COc1ccc2c(c1O)-c1c(OC)c(OC)cc3c1C(C2)N(C)CC3.Cl (single isomer, unassigned; (+)) [(+)-Isocorydine hydrochloride] is higher in cell number: 87.1 ± 1.7 for the first, 103 for the second.

Compared with CCCN(CCC)C1CCc2cccc(O)c2C1 (racemic), CCCN1CCOC2c3cc(O)ccc3OCC21.Cl (stereo not drawn) [S(+)-PD 128,907 hydrochloride] is higher in cell number: 101 for the first, 103 for the second.

Compared with COC(C(=O)C(O)C(C)O)C1Cc2cc3cc(OC4CC(OC5CC(O)C(OC)C(C)O5)C(OC(C)=O)C(C)O4)c(C)c(O)c3c(O)c2C(=O)C1OC1CC(OC2CC(OC3CC(C)(O)C(OC(C)=O)C(C)O3)C(O)C(C)O2)C(O)C(C)O1 (configuration not stated) [Chromomycin A3], CCC(C)C1OC2(C=CC1C)CC1CC(CC=C(C)C(OC3CC(OC)C(OC4CC(OC)C(O)C(C)O4)C(C)O3)C(C)C=CC=C3COC4C(O)C(C)=CC(C(=O)O1)C34O)O2 (configuration not stated) [Abamectin] is higher in cell number: 42.1 for the first, 101 for the second.

Going from CCCN1CCCC2Cc3[nH]ncc3CC21.Cl (single isomer, unassigned; (-)) [(-)-Quinpirole hydrochloride] to Cl.O=C(N[C@H]1CN2CCC1CC2)c1c[nH]c2ccsc2c1=O, the cell number rises from 99.3 to 106.

First: CC(C)N(CCC(C(N)=O)(c1ccccc1)c1ccccn1)C(C)C.O=P(O)(O)O (configuration not stated) [Disopyramide phosphate]
Second: CC(N)C(O)c1ccccc1 (configuration not stated) [Phenylpropanolamine]
The cell number of the first is higher: 106 for the first, 102 for the second.

Going from CCCCCCCCCCCCCCCCOCC(O)COP(=O)([O-])OCC[N+](C)(C)C (configuration not stated) to CC(C)CC1C(=O)N2CCCC2C2(O)OC(NC(=O)C3C=C4c5cccc6[nH]c(Br)c(c56)CC4N(C)C3)(C(C)C)C(=O)N12.CS(=O)(=O)O (single isomer, unassigned; (+)) [(+)-Bromocriptine methanesulfonate], the cell number falls from 101 to 91.1.

First: C=C(C)C1C2OC(=O)C1C1(O)CC3OC34C(=O)OC2C14C (configuration not stated) [Picrotoxinin]
Second: CC(C)(O)C1C2OC(=O)C1C1(O)CC3OC34C(=O)OC2C14C (configuration not stated) [Picrotonin]
The cell number of the first is higher: 105 for the first, 99.4 for the second.

Going from COC1=CC(=O)OC(C=Cc2ccc3c(c2)OCO3)C1 (configuration not stated) [Methysticin] to CNC1CC(c2ccc(Cl)c(Cl)c2)c2ccccc21.Cl (configuration not stated) [Indatraline hydrochloride], the cell number falls from 106 to 84.1.

Compared with CC1OC(=O)C(C(C)C)NC(=O)C(C(C)C)OC(=O)C(C(C)C)NC(=O)C(C)OC(=O)C(C(C)C)NC(=O)C(C(C)C)OC(=O)C(C(C)C)NC(=O)C(C)OC(=O)C(C(C)C)NC(=O)C(C(C)C)OC(=O)C(C(C)C)NC1=O (configuration not stated) [Valinomycin], CC1CCC2C(C)C3CCC4(O)C(CC5C4CC(=O)C4CC(=O)CCC45C)C3CN2C1 (configuration not stated) [Sevedindione] is higher in cell number: 65 for the first, 99.8 for the second.

Going from Cc1ncc(CNC(=O)N(CCCl)N=O)c(N)n1.Cl [Nimustine hydrochloride] to CN(C(=O)Cc1ccc(Cl)c(Cl)c1)C(CN1CCCC1)c1cccc(OCC(=O)O)c1.Cl (configuration not stated) [ICI 204,448 hydrochloride], the cell number rises from 97.8 to 104.

Compared with O=[N+]([O-])c1ncc[nH]1 [Azomycin], CC(C)NCC(O)c1ccc(N)c(C#N)c1 (configuration not stated) [Cimaterol] is higher in cell number: 100 for the first, 103 for the second.

Going from CC12CCC3C(CCC4=CC(=O)CCC43C)C1CCC2=O (configuration not stated) [4-Androstene-3,17-dione] to CCn1cnc2c(Nc3cccc(Cl)c3)nc(NC3CCCCC3N)nc21 (configuration not stated), the cell number falls from 95.3 to 54.
